A short description of the assay: chemical genetic growth profiling, strain panel (AID 1159580).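 Also: tested at 20 µM; growth read once vehicle control cultures reached saturation at 30 °C; 1 = growth at the plate median or of vehicle wells; lower values mean less growth of the strain.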 The note with it: S. cerevisiae deletion strains, growth OD.
Where [1] appears, read: locus YAL040C, strain CLN3, hits give low values.
Where [2] appears, read: locus YCL061C, strain MRC1 (second series), hits give low values.
Setting [3] is: locus YDR363W, strain ESC2, hits give low values.
The mark [4] stands for this setting: locus YER002W, strain NOP16, hits give low values.
[5] abbreviates: locus YGR078C, strain PAC10, hits give low values.
Where [6] appears, read: locus YGR229C, strain SMI1, hits give low values.
The mark [7] stands for this setting: locus YMR307W, strain GAS1, hits give low values.
[8] abbreviates: locus YNL153C, strain GIM3, hits give low values.
[9] abbreviates: locus YNL175C, strain NOP13, hits give low values.
Setting [10] is: locus YNL197C, strain WHI3, hits give low values.
The mark [11] stands for this setting: locus YNL224C, strain SQS1, hits give low values.
The mark [12] stands for this setting: locus YOR083W, strain WHI5 (second series), hits give low values.
Where [13] appears, read: locus YJR075W, strain HOC1, hits give low values.
[14] abbreviates: locus YMR263W, strain SAP30, hits give low values.
Where [15] appears, read: locus YNL128W, strain TEP1, hits give low values.
Where [16] appears, read: locus YPL241C, strain CIN2, hits give low values.
[17] abbreviates: locus YNL322C, strain KRE1, hits give low values.

This passage reports normalized growth results from PubChem BioAssay AID1159580 (chemical genetic matrix, 2015).

Screen size: about 5,500 compounds; about 2,000 (36%) were called active. About 18% were inconclusive and are not listed. This is one part of the list. Values without a mark were called inactive. Rule as the data show it: active = normalized growth mostly below about 0.91 (no sharp cut-off); inconclusive = no clear call, values can overlap the other calls; inactive = mostly above about 0.92.

In the case of `NC(=O)C1=CN(C2OC(COP(=O)(O)OP(=O)(O)OC[C@H]3O[C@@H](n4cnc5c(N)ncnc54)C(OP(=O)(O)O)[C@H]3O)C(O)C2O)C=CC1` (stereo not given in full), the normalized growth under setting [1] is 0.989; the normalized growth under setting [2] is 0.997; the normalized growth under setting [3] was 0.976; the normalized growth under setting [4] was 0.977; the normalized growth under setting [5] is 0.979; the normalized growth under setting [6] was 1. In addition, the normalized growth is, setting by setting: under setting [7], 1; under setting [8], 1.02; under setting [9], 0.98; under setting [10], 0.986; under setting [11], 1; under setting [12], 0.991.
As for `CCCN1CCC[C@@H](c2cccc(O)c2)C1`, the normalized growth under setting [1] was 0.98; the normalized growth under setting [2] was 1; the normalized growth under setting [3] was 1.03; the normalized growth under setting [4] was 0.983; the normalized growth under setting [5] is 0.984; the normalized growth under setting [6] is 0.999. Besides, the normalized growth under setting [13] is 1; the normalized growth under setting [14] is 1; the normalized growth under setting [7] was 0.996; the normalized growth under setting [15] was 0.999; the normalized growth under setting [9] is 1.01; the normalized growth under setting [10] is 0.446 (active). Also, the normalized growth runs as follows: under setting [11], 0.993; under setting [12], 1.01; under setting [16], 0.999.
In the case of `CCCN1CCC[C@H](c2cccc(O)c2)C1`, the normalized growth reads like this: under setting [1], 1; under setting [2], 0.999; under setting [3], 1.03; under setting [4], 0.988; under setting [5], 1.01; under setting [6], 1. Moreover, the normalized growth under setting [14] was 0.993; the normalized growth under setting [7] is 0.992; the normalized growth under setting [15] was 1.01; the normalized growth under setting [8] was 1.18; the normalized growth under setting [9] was 0.995; the normalized growth under setting [10] was 1.01. For the same compound, the normalized growth is 1 under setting [11]; 1 under setting [17]; 1 under setting [12]; 0.994 (locus YPL055C, strain LGE1, hits give low values); 1.01 under setting [16].
Consider `CCCN1CCC[C@@H](c2cccc(C#N)c2)C1`, for which the normalized growth is, setting by setting: (locus YAL013W, strain DEP1, hits give low values) 1.01; under setting [1], 0.986; under setting [2], 1.01; (locus YDR150W, strain NUM1, hits give low values) 0.994; under setting [3], 1.04; under setting [4], 0.989. The normalized growth is, setting by setting: under setting [6], 1.04; under setting [13], 1; under setting [14], 1.01; under setting [9], 0.993; under setting [10], 1.04; under setting [11], 1.01. In addition, the normalized growth was 1 under setting [17] and 0.978 under setting [12].
As to `NCCc1c[nH]c2ccc(C(N)=O)cc12`, the normalized growth is, setting by setting: under setting [1], 1.1; under setting [2], 1; under setting [3], 1.01; under setting [4], 1.01; under setting [5], 1.02; under setting [7], 1. In addition, the normalized growth is 1.01 under setting [8]; 1.01 under setting [9]; 1.02 under setting [10]; 0.997 under setting [11]; 1.02 under setting [12]; 1 under setting [16].
